HEK293 tox = cytotoxic in the GLP-1 receptor inverse agonist counter-screen | HEK293 cAMP-luciferase reporter cells, luminescence, 24 h | Potency, µM (titrated, usually from 38.3 µM), inactives show at the top dose activity change, negative = inhibition, actives largely listed as inhibitors | 410,000 tested, 0.13% active | AID 624418;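 note: loss of luciferase light is scored as toxicity; % is set by controls: 0 for no effect and ±100 for the full control effect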
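Seeding density was 200 cells/uL; after overnight-length (12 h) culture, 23 nL compounds went on for 24 h at 37 °C. Readout used a luciferase detection reagent, luminescence taken after 12 min at room temperature.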
KAT2A inh = blocks human GCN5L2 histone acetyltransferase | Potency, µM (titrated, usually from 58.9 µM), inactives show at the top dose activity change, negative = inhibition, usual class: inhibitors | GCN5L2 HAT assay, ThioGlo1 CoA-SH fluorescence | AID 504327 | Q92830 | 390,000 tested, 0.21% active; note: % is set by controls: 0 for no effect and ±100 for the full control effect
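ThioGlo1-coupled HAT assay: 20nM GCN5L2, 70uM acetyl-CoA, 75uM H3(1-25) peptide, pH 7.5. Fluorescence read at 340/540nm at start and after 20 min at room temperature.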
PTHR1 agonist = PTHR1 (human) receptor agonism. Q03431. HEK293 GP2 PTHR1 cells, GloSensor cAMP luminescence, 1 h. Potency, µM (titrated, usually from 115 µM), without a hit: at the highest dose activation, most hits filed as activators. 410,000 tested, 0.075% active. AID 743266; note: nearly all actives have a fitted effect of over 55% in size
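HEK-293-derived GP2 cells expressing PTHR1 and a GloSensor cAMP reporter, 3,000/well, plated overnight, given luciferin plus IBMX (each 0.5 mM as added) for 1 h at 37 °C, then compound for 1 h at 37 °C. Luminescence was read after 15 min at room temperature.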
GLP1R inv ag = GLP-1 receptor (human) inverse agonism; AID 624417; Potency, µM (series often up to 38.3 µM), for inactives: top-dose activity change, negative = inhibition, most hits filed as inhibitors; HEK293 GLP-1R CRE-luciferase, luminescence, 24 h; GLP-1R form is constitutively active; 410,000 tested, 1.6% active; note: % is set by controls: 0 for no effect and ±100 for the full control effect; nearly all actives have a fitted effect of over 55% in size
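Assay principle: reduced luminescence from a cAMP-responsive reporter in HEK293 cells co-expressing a constitutively active GLP-1R. Conditions: 24 hr compound incubation, 37 deg C, 5% CO2.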
GLP1R ag = GLP-1 receptor (human) agonism. P43220. HEK293 GLP-1R CRE-luciferase, luminescence, 4-6 h; cells express a hypersensitive GLP-1R form. 380,000 tested, 0.007% active. Potency, µM (top dose mostly 45.6 µM), for the others: at the highest dose activation, most hits filed as activators; note: % of control where 0% means no effect
RGS4 inhibitor = inhibitors of human regulator of G protein signaling 4. Transcreener GDP fluorescence polarization, RGS4-accelerated GTP hydrolysis. Potency, µM (titrated, usually from 114 µM), without a hit: top-dose activity change, negative = inhibition, actives largely listed as inhibitors. 390,000 tested, 0.039% active; note: % is set by controls: 0 for no effect and ±100 for the full control effect; nearly all actives have a fitted effect of over 75% in size
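MLSMR compounds (23 nl, pin-transferred) preincubated 10 min at room temperature with a 500nM (2x) first reagent, then RGS4 at 900nM (2x) plus Transcreener GDP mix added; fluorescence polarization (620/688 nm) read before and after 90 min at 30 °C.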
* marks the source's active call; other numbers are inactive results; [ ] = another dose, or the depositor's remark. Sampled rows, rich in hits. Any-hit rate of the full collection: about 1.8%. Calls come from the whole dose curve; as a rule, active = well fitted curve in the direction sought with a large enough effect; inconclusive = small, poorly fitted or top-dose-only effect, or another doubt; inactive = no such curve, though single readings can be large; an effect the other way counts as inactive or inconclusive. Potency is the fitted concentration of half-maximal effect.

Results for COc1ccc(-n2nc3c(N4CCC(C(=O)NCC(C)c5ccccc5)CC4)nnc(C)c3c2C)cc1 (stereo not given) ?
HEK293 tox: inconclusive; KAT2A inh: 2%; PTHR1 agonist: inactive; GLP1R inv ag: 10µM*; GLP1R ag: 21%; RGS4 inhibitor: -21%[56.9 µM]

How did CS(=O)(=O)N(CC(=O)NCCSCc1ccccc1)c1cc(C(F)(F)F)ccc1Cl do in these assays?
HEK293 tox: -13%; KAT2A inh: -4%; PTHR1 agonist: -36%; GLP1R inv ag: 11µM*; RGS4 inhibitor: -6%

What do the screens show for `CCOc1ccc(CNCc2ccccc2Cl)cc1`?
HEK293 tox: -1%; KAT2A inh: -16%; PTHR1 agonist: -55%; GLP1R inv ag: -4%; GLP1R ag: 5%; RGS4 inhibitor: -16%

Results for CC(=O)N/N=C/C1=CCC2CC1C2(C)C (stereo not given) ?
HEK293 tox: -4%; KAT2A inh: -3%; PTHR1 agonist: 24%; GLP1R inv ag: 17%; GLP1R ag: 7%; RGS4 inhibitor: 11%

Results for N#CC1c2ccccc2-c2ccccc2N1C(=O)c1ccccc1 (stereo not given) ?
HEK293 tox: -23%; PTHR1 agonist: inactive; GLP1R inv ag: 7.1µM*; GLP1R ag: 17%

Results for O=C(C=C(C(=O)c1ccccc1)c1ccccc1)c1ccccc1 ?
HEK293 tox: -3%; PTHR1 agonist: -7%; GLP1R inv ag: 8.9µM*; GLP1R ag: 13%; RGS4 inhibitor: -18%

What do the screens show for `O=C1N=C(N2CCOCC2)SC1=Cc1ccco1`?
HEK293 tox: 0%; PTHR1 agonist: inactive; GLP1R inv ag: 0%; GLP1R ag: 8%; RGS4 inhibitor: -27%

What do the screens show for `O=C(CN1C(=O)c2ccccc2C1=O)N1CCCCC1`?
HEK293 tox: 6%; KAT2A inh: -5%; PTHR1 agonist: inactive; GLP1R inv ag: 37%; GLP1R ag: -10%; RGS4 inhibitor: -20%[11.4 µM]

Results for S=C1NCCc2ccccc2C1c1ccccc1 (stereo not given) ?
HEK293 tox: inconclusive; KAT2A inh: -4%; PTHR1 agonist: -4%; GLP1R inv ag: 11µM*; GLP1R ag: 1%; RGS4 inhibitor: 6%

What do the screens show for `O=[N+]([O-])c1cccc(-c2nc(-c3cccs3)c(-c3cccs3)[nH]2)c1`?
HEK293 tox: 0%; KAT2A inh: -3%; PTHR1 agonist: -15%[57.5 µM]; GLP1R inv ag: 2.5µM*; GLP1R ag: 1%; RGS4 inhibitor: 3%[11.4 µM]

What do the screens show for `Cc1ccc(NC(=O)C(c2ccc(Cl)cc2Cl)N2CCCC2)cc1` (stereo not given)?
HEK293 tox: -7%; KAT2A inh: -7%; PTHR1 agonist: -49%; GLP1R inv ag: 10µM*; GLP1R ag: -12%; RGS4 inhibitor: 0%

What do the screens show for `Cc1noc(C)c1CSCC(=O)Nc1cc(Cl)ccc1N1CCCCC1`?
HEK293 tox: 7%; KAT2A inh: 1%; PTHR1 agonist: -11%; GLP1R inv ag: 11µM*; GLP1R ag: -3%; RGS4 inhibitor: -1%

Results for OC[C@@H]1CN(Cc2ccc(-c3ccccc3)cc2)C[C@H](n2cnc3c(NCc4ccncc4)ncnc32)O1 ?
HEK293 tox: -3%; PTHR1 agonist: -5%; GLP1R inv ag: inconclusive; GLP1R ag: -1%

How did Cc1ccccc1CN1CCN(S(=O)(=O)c2ccc(Cl)s2)CC1 do in these assays?
HEK293 tox: -10%; KAT2A inh: -19%; PTHR1 agonist: -63%; GLP1R inv ag: 10µM*; GLP1R ag: 1%; RGS4 inhibitor: -33%
